# KB-3-1 tox: KB-3-1 parental cell cytotoxicity; KB-3-1 viability, CellTiter-Glo ATP luminescence, 72 h; Potency, µM (titrated, usually from 46.1 µM), actives largely listed as cytotoxic; 400,000 tested, 1.4% active; AID 1347075; further: potency means the concentration at half of the fitted maximal effect; nearly all actives have a fitted effect of over 60% in size
#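 Viability of parental KB-3-1 cells, measured by CellTiter-Glo luminescence, followed a 72 h incubation at 37 °C with pinned compounds in phenol-red-free DMEM containing 10% FBS.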
# HT1080 IDH1KD tx: HT-1080 IDH1 knockdown cell toxicity (counter line); HT-1080 IDH1 knockdown viability, ATP luminescence, 48 h; 360,000 tested, 2% active; Potency, µM (series often up to 46.1 µM), without a hit: at the top dose activity, negative = toxicity, actives largely listed as cytotoxic;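 further: potency means the concentration at half of the fitted maximal effect; 0% = DMSO wells and -100% = cell-free medium wells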
#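 Cytotoxicity counter-line: IDH1KD HT-1080, 48 h, CellTiter-Glo. Curves classed by r2, magnitude and activity.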
# IL1B secr inh: inhibitors of inflammasome signaling (IL-1 beta secretion); THP-1 LPS/ATP IL-1B secretion, AlphaLISA, 16 h; hits give low values; activity change, % at 57.5 µM; 360,000 tested, 4.7% active; AID 743279; in the data active means activity change below about -50%; inconclusive means mostly about -30% to -49%
#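 THP-1 cells pretreated 1 hr with compounds (up to 57.5 uM final), then stimulated with LPS (250 ng/mL final) plus ATP (1.25 mM final); secreted IL-1B measured by AlphaLISA after 16 hr, decreased signal indicating inhibition.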
# KB-V1 cytotox: kills drug-selected multidrug resistant KB-V1 cells; KB-V1 MDR cells viability, CellTiter-Glo, 72 h; Potency, µM (series often up to 46.1 µM), most hits filed as cytotoxic; 400,000 tested, 3.4% active; AID 1347076; further: potency means the concentration at half of the fitted maximal effect; nearly all actives have a fitted effect of over 60% in size
#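 In this primary screen, KB-V1 cells overexpressing P-gp are incubated with library compounds (lowest to highest concentration) for 72 h at 37 degrees C before a luminescent ATP viability read.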
# HT1080NT lethal: kills 2HG-producing HT-1080-NT fibrosarcoma cells | AID 686970 | HT-1080-NT fibrosarcoma viability, CellTiter-Glo ATP luminescence, 48 h | 360,000 tested, 1.6% active | Potency, µM (series often up to 46.1 µM), for the others: at the top dose activity, negative = less viability, actives largely listed as cytotoxic;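 further: NT is the 2HG producing partner of a matched IDH1 knockdown line; potency means the concentration at half of the fitted maximal effect; 0% = DMSO-treated cells and -100% = media-only wells without cells; nearly all actives have a fitted effect of over 55% in size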
#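 Luminescent CellTiter-Glo readout after 48 hours of compound exposure at 37 degrees C defined viability of HT-1080-NT cells. Activity was normalized to DMSO wells and cell-free media wells; concentration-response curves were fitted and assigned curve classes.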
# Numbers without * were called inactive; i = inactive; ? = inconclusive; · = no result given. Rows were chosen to be rich in hits. Some 8.8% of all compounds tested hit in one or more screens of this group. Unless noted, the call rests on the fitted dose curve; in most records, active means well fitted curve in the direction sought with a large enough effect; inconclusive means small, poorly fitted or top-dose-only effect, or another doubt; inactive means no such curve, though single readings can be large; an effect the other way counts as inactive or inconclusive. Unless noted, on the % scale 0 is the no-effect control and ±100 the full control effect.
SMILES,KB-3-1 tox,HT1080 IDH1KD tx,IL1B secr inh,KB-V1 cytotox,HT1080NT lethal
CC(NS(=O)(=O)c1ccccc1)C(c1cccs1)N1CCOCC1 (stereo not drawn),i,12%,4,i,0%
Cn1c(-c2cccc(Br)c2)cnc1NCc1ccccc1O,i,?,-69*,i,-16%
CNc1nc(N)c([N+](=O)[O-])c(NC2CCCCC2)n1,i,-2%,52,i,0%
COc1cc(CN2C[C@@H](CO)O[C@@H](n3cnc4c(N(C)C)ncnc43)C2)cc(OC)c1OC,?,-2%,0,i,0%
COc1ccccc1/C=C\C(=O)NCC(=O)N/N=C/c1ccc(O)cc1O,i,9.2µM*,71,i,?
COc1ccccc1NC(=O)CC(=O)CSc1nnc(-c2ccc(C)cc2)n1-c1ccccc1,i,1%,1,13µM*,6%
CN(Cc1ccccc1OCCO)CC1CCCN(CCc2ccc(Cl)cc2)C1 (stereo not drawn),i,?,-61*,?,?
CS(=O)(=O)N1CCN(c2ccc(C(=O)NC34CC5CC(CC(C5)C3)C4)cc2[N+](=O)[O-])CC1,i,10%,26,i,2%
Cc1cc(-n2c(SCc3ccccc3F)nc3n[nH]c(C)c3c2=N)ccc1Cl,i,21µM*,0,?,?
C=CCC(=O)N1CCCC(CNC(=O)c2ccc(-c3ccccc3)cc2)C1 (stereo not drawn),i,-10%,-64*,i,-9%
O=[S+]([O-])([O-])c1ccc2c(c1)cc([S+](=O)([O-])[O-])c1nn(-c3ccc(/C=C/c4ccc(-n5nc6c([S+](=O)([O-])[O-])cc7cc([S+](=O)([O-])[O-])ccc7c6n5)cc4[S+](=O)([O-])[O-])c([S+](=O)([O-])[O-])c3)nc12,?,·,·,i,·
Cc1cccc(Cn2ncc(Cl)c(Cl)c2=O)c1,?,7.1µM*,-102*,21µM*,13µM*
N#Cc1nc(-c2ccc(OCc3ccc(Cl)cc3)cc2)oc1N1CCC(C(N)=O)CC1,i,-3%,-8,?,-1%
COC(=O)C[C@@H]1CC[C@H](NC(=O)Nc2ccc(OC)cc2)[C@@H](CO)O1,?,20%,-57*,i,14%
CCOP(=O)(OCC)c1ccc2c(c1)C(=O)c1ccccc1CC2,i,·,·,i,·
CCNC(=S)N/N=C/c1cccc(OCc2c(F)cccc2Cl)c1,?,-15%,0,21µM*,-16%
COc1ccc(-n2c(C)cc(C(=O)CCl)c2C)cc1,6.5µM*,15µM*,-77*,?,?
COc1ccc(CCNC(=S)Nc2cc(C)cc(C)c2)cc1,i,2%,-10,18µM*,-7%
COc1ccccc1C1c2[nH]c3ccccc3c2C[C@H]2C(=O)N(C3CCN(Cc4ccccc4)CC3)CC(=O)N12 (stereo partly drawn),?,?,-26,i,?
O=c1c2cc(NC(=S)NCCCN3CCC(Cc4ccccc4)CC3)ccc2nc2n1CCCCC2,23µM*,16µM*,-91*,?,9.2µM*
CCOC(=O)c1ccc2ncc(C(=O)OCC)c(Nc3ccc(N4CCOCC4)cc3)c2c1,i,?,-7,i,?
COc1ccc(/C=N/NC(=O)C(=O)N2CCCCCC2)cc1,i,6%,-4,i,27%
CCN(CC)CCNC(=O)c1ccc(Cn2c(SCc3ccccc3)nc3cccnc32)cc1,?,·,·,i,·
O=C(Nc1ccc(F)cc1)N1CCN(c2ccc3nnc(-c4ccc(F)cc4)n3n2)CC1,i,?,-21,i,?
C=CCNC(=O)CSc1nc2cc(C(=O)OCC)ccc2n1CC,i,11%,0,i,18%
SMILES,KB-3-1 tox,HT1080 IDH1KD tx,IL1B secr inh,KB-V1 cytotox,HT1080NT lethal
O=C(NC1CC1)c1cccc2c1C(=O)c1ccc(N3CCC(Cc4ccccc4)CC3)cc1S2(=O)=O,i,2%,17,?,1%
O=C(COc1ccc2c(c1)CCC2)N1CCN(c2ccccc2F)CC1,i,18%,2,0.0037µM*,12%
CCn1c(Sc2ccc([N+](=O)[O-])cn2)nnc1-c1ccco1,21µM*,18µM*,-82*,?,12µM*
COC1OCC(O)C(NC(=O)N(C)N=O)C1O (stereo not drawn),i,3%,-14,i,1%
Cn1c(-c2ccc(Cl)cc2)ccc(C#N)c1=O,?,-1%,29,5.8µM*,4%
Nc1ncnc2c1ncn2[C@@H]1O[C@H](C(=O)NCc2ccc(OC(F)(F)F)cc2)[C@@H](O)[C@H]1O,i,-14%,-26,i,-1%
CCN(CC)S(=O)(=O)c1ccc(S(=O)(=O)Nc2c(C)nn(C)c2C)cc1,?,?,-11,i,16µM*
COc1ccccc1N(C)S(=O)(=O)c1ccc(C(=O)NC(C)c2ccccc2)cc1 (stereo not drawn),i,-3%,11,i,11%
Cc1cc(NC(=O)CSCC(=O)N2CCN(c3cccc(C(F)(F)F)c3)CC2)no1,i,-13%,15,?,-14%
CCOC(=O)C1CCCN(C(=O)c2cc(S(=O)(=O)N(C)C)ccc2N2CCCC2)C1 (stereo not drawn),i,10%,12,i,0%
CCC(=O)N(c1nnc(SCC(=O)NN2C(=O)NC3(CCCCC3)C2=O)s1)C1CC1,i,6%,-10,i,5%
CN(C)c1ccc(C(O)Cc2nc3ccccc3n2C)cc1 (stereo not drawn),i,-17%,-54*,i,-25%
COc1ccc(-c2c(C#N)c(N)nc3c2CCC3)cc1,i,-6%,8,?,-3%
Cc1ccc(S(=O)(=O)N(CCCN2CCCC2=O)Cc2cc3c(C)ccc(C)c3[nH]c2=O)cc1,i,9%,-2,?,14%
COc1ccc(CCn2c(=N)c(C(=O)N3CCN(C)CC3)cc3c(=O)n4ccccc4nc32)cc1,i,0%,-54*,i,-2%
Cc1n[nH]c(C)c1CCc1nc2c3ccccc3nc(SCC(=O)Nc3ccccc3F)n2n1,i,?,60,i,?
Cc1ccc(-n2cc(CN(C)Cc3ncc[nH]3)c(-c3cccc(C)c3)n2)cc1,i,18µM*,-81*,?,18µM*
COc1ccc(N=N/C(=C\O)C(=O)c2cccs2)cc1,i,-6%,-81*,i,0%
Cc1ccccc1S(=O)(=O)Cc1ccc(C(=O)N2CCN(c3cccc(C)c3C)CC2)o1,5.2µM*,6.5µM*,0,5.8µM*,5.8µM*
CCn1c(COc2ccccc2C)nnc1SCC(=O)CC(=O)Nc1ccccc1OC,i,-18%,22,8.2µM*,-5%
CCc1ccc(OC)c(S(=O)(=O)Nc2ccc(Cc3ccncc3)cc2)c1,?,?,-76*,?,?
C=CS(=O)(=O)N(Cc1ccccc1)[C@H](CO)CC(C)C,?,-4%,-60*,i,-13%
CCNC(=O)N(C)C[C@H]1N[C@@](C)(C(=O)OC)[C@H]2C(=O)N(Cc3ccccc3)C(=O)[C@@H]12,i,14%,1,i,15%
COc1ccc(C(=O)C2CCN(CC(=O)Nc3ccc(C)cc3)CC2)cc1,i,-7%,-10,i,?
